In paper PMC13494018:

B1: design_613_5efed0bc-64ba-423b-b3f9-a246574e49bb_1837_dldesign_0_cycle1_af2pred (protein)
chain: MTPREKAIAAINAATALAAAAVPAYADTFADLAGIVLTALEAGTGPTAVRVVGQAVVNVLRGAGATAAADAVAALYDEALEAAKAAA
B2: design_613_5efed0bc-64ba-423b-b3f9-a246574e49bb_2155_dldesign_0_cycle1_af2pred (protein)
chain: AAAQAAAVATAAGQALLKQGKKLFEEGKKSGDKKLLEEAAKNFELAATMYAQASAAAGGAADANKKEAEAKLEEAKAAI
B3: design_613_5efed0bc-64ba-423b-b3f9-a246574e49bb_1611_dldesign_0_cycle1_af2pred (protein)
chain: DAAAKAKAKEAEAKGKELIAKAKAAAEAGDYDAANAYLQQAIKLGMEMASSGASQAEVDVGAKIVSAVVEAMEYMSAQRRARR
B4: design_613_5efed0bc-64ba-423b-b3f9-a246574e49bb_1212_dldesign_0_cycle1_af2pred (protein)
chain: SPVEVALAAAKATVKSAEKANVESAEKLAEVAKDLAEYAAKLGGEEAKKEAEKIKKEAEEAVKKQKERAAAA
B5: design_613_5efed0bc-64ba-423b-b3f9-a246574e49bb_1387_dldesign_0_cycle1_af2pred (protein)
chain: AAAAAQAGQLAVQAAQGMIKKAKEILKRMPEVDPEKALASAKGVTDVAQALADQAIASPATAAQGKALKAEAKAVLAEAEKAAA
B6: design_613_5efed0bc-64ba-423b-b3f9-a246574e49bb_1032_dldesign_0_cycle1_af2pred (protein)
chain: AQAKADELEALGKEAEKKAKEAKNPEAAALYKGAAELMNAMAEAARQTPEFADQLYRMGKASYEALKTEAEKKEAAYKEKE
B7: design_613_5efed0bc-64ba-423b-b3f9-a246574e49bb_2054_dldesign_0_cycle1_af2pred (protein)
chain: FERAARAVEAVIELLRLLAEGNPATAAELRARAEELEAELAKARELAEKEGPEAGKARAEAIAAEGRRLLAEASRTAV
B8: design_613_5efed0bc-64ba-423b-b3f9-a246574e49bb_1796_dldesign_0_cycle1_af2pred (protein)
chain: SAANIAAAKAYANMAATLAKQAGNEEAAKKAKEAAKVAADKEKATKLLKEAEELLKKEPAEKAPYTNKALEFIKLAKEALSKL
B9: design_614_ef6b398b-10cb-4a07-8087-96dafb4f9c83_806_dldesign_0_cycle1_af2pred (protein)
chain: AAAQLAAENIALAKAIFEEVRKEALKAIEALKKAKEAASDPELAAKYLEKAKEALKKAEELAAKGSEGIALLARNYVRSLLASTA
B10: design_614_ef6b398b-10cb-4a07-8087-96dafb4f9c83_822_dldesign_0_cycle1_af2pred (protein)
chain: AEEEKRRAIAEAAMRQFKEIAEGAAATALANPAIADGALASVKALGKNLVEGAKAQSPELGKKAAEVAKEAIEKVEKAAKEAKAA
B11: design_613_5efed0bc-64ba-423b-b3f9-a246574e49bb_1343_dldesign_0_cycle1_af2pred (protein)
chain: LAEAAERTARAIERNALEAIKTLSPEEAKRAAELAVTMLEGLAIAAPEAAPVARGLAERVRAAEREYTSKKLAE
B12: design_613_5efed0bc-64ba-423b-b3f9-a246574e49bb_1210_dldesign_0_cycle1_af2pred (protein)
chain: AEKIEKLTKALELLLEALKHKDDIELARELAKKAAELLKEAGAEEAAKYAEAAAKATDKEEMTELLNKAAGKAAKAIIDAQKAAA
B13: design_614_ef6b398b-10cb-4a07-8087-96dafb4f9c83_741_dldesign_0_cycle1_af2pred (protein)
chain: SELIERAKNLLEAAKVFLTAAQSALAAGQKATAATLAQQAIKYATEAAKLAKEAGDEKLAEEAKKVKEQAEKVLKQAQ
B14: design_614_ef6b398b-10cb-4a07-8087-96dafb4f9c83_652_dldesign_0_cycle1_af2pred (protein)
chain: GAAEEAKKWAKKAEEALKAAQKAADAAGKTPTLQQYVDNAKRAAEKAKETSKDPSKVEQTKGWAKMAELWAQAAKQQAAAVAAA
B15: design_613_5efed0bc-64ba-423b-b3f9-a246574e49bb_2419_dldesign_0_cycle1_af2pred (protein)
chain: ALGQQLVQQAKEKGKELLEIAKKGTAADAGEAAVELARFTSETARQLEQAGLPAAAQQVLAIGQKTLKEISAIGIAKITA
B16: design_614_ef6b398b-10cb-4a07-8087-96dafb4f9c83_591_dldesign_0_cycle1_af2pred (protein)
chain: MTPEEAARAALRSARAALESLKLAVEQGGTLEDVLALGAVAKQSAQAAVELGKQAPEIYEEVKKEAEKIKKEVEKAVAKAKA
B17: design_613_5efed0bc-64ba-423b-b3f9-a246574e49bb_1690_dldesign_0_cycle1_af2pred (protein)
chain: AAALEVGRRTLAALERTAEAAIAAARATTPEEAAREMGRARAAAEQARLIGEGVPELAPRAEALAERVAAAAAALEAA
B18: design_614_ef6b398b-10cb-4a07-8087-96dafb4f9c83_4_dldesign_0_cycle1_af2pred (protein)
chain: AAGDEAANAAIALGQVLGPEVAEETTKAVEYMKSGSEKEKAKEYAEKAVELAEKVGPNSAASLKAILEKAEKLFS
B19: design_613_5efed0bc-64ba-423b-b3f9-a246574e49bb_1341_dldesign_0_cycle1_af2pred (protein)
chain: AVAAAGAKGLAAAAKSVAEATIRLAEQVAKEDPSKAEQAKAIAEQAKAAAAAAAKAAEAGDTAAAQAQFQKLVALYQQVLDLAK
B20: design_614_ef6b398b-10cb-4a07-8087-96dafb4f9c83_13_dldesign_0_cycle1_af2pred (protein)
chain: SEAEKQAIEIAIAAVLKAGELAGVPEEAKKVAEKIKKSNAGAALAIASAFLNRAAAAAEAAGDAATAAAIRALRTATTAKILALLRG
B21: design_614_ef6b398b-10cb-4a07-8087-96dafb4f9c83_520_dldesign_0_cycle1_af2pred (protein)
chain: AEGKALFEATKKEMEELREKGKAGTPELAKEQAAKILSLGLRTQGVLQTLGHTAEGDAALEYAKEVAEKAREWAKK
B22: design_613_5efed0bc-64ba-423b-b3f9-a246574e49bb_1763_dldesign_0_cycle1_af2pred (protein)
chain: LQELIENGETLEALGKSAAAAGFNATAKRLYQDAAEQYKKAAEKAKELGDEELAKEYEAKAKEAEAKAKEY
B23: design_613_5efed0bc-64ba-423b-b3f9-a246574e49bb_992_dldesign_0_cycle1_af2pred (protein)
chain: GERVEELRALVEEAARVSPELAALAQEALRLYLRGLALSANPATAARGEAAFAESERLAAEARARLAERLAAAAA
B24: design_613_5efed0bc-64ba-423b-b3f9-a246574e49bb_1398_dldesign_0_cycle1_af2pred (protein)
chain: MEEVKEEMEKLLEKVKKAVAEDVGKGGEVLVEFVKKGAELAANSTPEAAAYARKKMKEAINIVLEATLAA
B25: design_614_ef6b398b-10cb-4a07-8087-96dafb4f9c83_149_dldesign_0_cycle1_af2pred (protein)
chain: MEEAEKYLKKAEEIVEKAKEEALKYAKEGDIGAAVETLAKALKEARKLYEKAGKAGDPEEAEKKAKEAEERINQAMAEAARTALEVAN
B26: design_613_5efed0bc-64ba-423b-b3f9-a246574e49bb_1183_dldesign_0_cycle1_af2pred (protein)
chain: AEAQKLLEEARKLKEKAFALSPLQVGESLRYASELRKLAEKAAEADPSLAPEAKALAEETSAHVAAKARAGIAAQAA
B27: design_613_5efed0bc-64ba-423b-b3f9-a246574e49bb_1354_dldesign_0_cycle1_af2pred (protein)
chain: GEALKEALRQKALEAANKALALTSQLWTKDPARAQPAIALIIQGLETGDPKYFFEAAEKVAADPEAAGAAKAAGEYMEKANKL
B28: design_613_5efed0bc-64ba-423b-b3f9-a246574e49bb_1256_dldesign_0_cycle1_af2pred (protein)
chain: DKAVTSAILRKSLAHARRQLAAATTAEEAEAVAQTAQVLADAAKAAGDAATAAEAAALAAEARAKAAALRAAEEAAA
B29: design_613_5efed0bc-64ba-423b-b3f9-a246574e49bb_1285_dldesign_0_cycle1_af2pred (protein)
chain: GLKEELLKEVRKVKKEAEKNAKDLEKLNEYLAKALDIAKKAQEAGDKETIAEATKVANLAAKLALEVAKA
B30: design_613_5efed0bc-64ba-423b-b3f9-a246574e49bb_1308_dldesign_0_cycle1_af2pred (protein)
chain: AAAEKAKEAAKKAEELAKYAEEHKEELTPEELRKIGYELVKQGNTLLQAGGAAQAAAQKAFGYAAEVAELIRE
B31: design_613_5efed0bc-64ba-423b-b3f9-a246574e49bb_1180_dldesign_0_cycle1_af2pred (protein)
chain: AEAEEKKRRAEAHVQAAEVYITAARSAMEAGLTDAALAHAKRAIEHAQKAIELGEPRGKELLAEAEAVLKEVKA
B32: design_614_ef6b398b-10cb-4a07-8087-96dafb4f9c83_88_dldesign_0_cycle1_af2pred (protein)
chain: GAALEEALRARAEAARRAMVAVSQAYQLDPALGNEYLARLSEAIAAAEKVLAEGKAKTPEAAAKAVKAAAEEIAALAEEIAAAVEALK
B33: design_613_5efed0bc-64ba-423b-b3f9-a246574e49bb_1441_dldesign_0_cycle1_af2pred (protein)
chain: SEAERLAEEARRVILSGTAEEGAAAAVAAARKALEAGNLEGANLVLYESALAFGEAQRRGTPEDRAILNRGLAEVSRITLELARAA
B34: design_613_5efed0bc-64ba-423b-b3f9-a246574e49bb_898_dldesign_0_cycle1_af2pred (protein)
chain: GEEEERLRREGERIVEEARRLAEEAVAAIKAAAPDVAKATAILIDYLKRIDELVKRAAPYPEAAAEVAELGNRASAQGIRYIMAAA
B35: design_613_5efed0bc-64ba-423b-b3f9-a246574e49bb_2086_dldesign_0_cycle1_af2pred (protein)
chain: AEDERRVASMRELAAQLVAIAEANAANPAALAIVRASALAAGRSFAAAASPEAAAEILAIAAATAARIAAIAAAAAAAA
B36: design_613_5efed0bc-64ba-423b-b3f9-a246574e49bb_2281_dldesign_0_cycle1_af2pred (protein)
chain: AAAELIAKAKEYQAKALEYVKLAKEAEAAAKAATPEEGAKLNAKADFFNAMALVYAQRAAALLAQVDPALAKAALEKVQKAIA
B37: design_613_5efed0bc-64ba-423b-b3f9-a246574e49bb_2052_dldesign_0_cycle1_af2pred (protein)
chain: GGAAAIALAEAVARQAERQAEEAIAIAPERAPEIEELLERARELAKQAVALAKAGDLGAATEHVVKALELVGEIGRIAREAAAA
B38: design_614_ef6b398b-10cb-4a07-8087-96dafb4f9c83_786_dldesign_0_cycle1_af2pred (protein)
chain: STEQAAQIALNTAKANYKAAKAAAAAGDLAQAEANVKNLKLLTEAAKYYDPEAGKEVEKYYKEAKEAVEKAKAA

What follows are binders tested against CD276, Q5ZPR3.
CD276, Q5ZPR3, sequence (Q5ZPR3 whole entry): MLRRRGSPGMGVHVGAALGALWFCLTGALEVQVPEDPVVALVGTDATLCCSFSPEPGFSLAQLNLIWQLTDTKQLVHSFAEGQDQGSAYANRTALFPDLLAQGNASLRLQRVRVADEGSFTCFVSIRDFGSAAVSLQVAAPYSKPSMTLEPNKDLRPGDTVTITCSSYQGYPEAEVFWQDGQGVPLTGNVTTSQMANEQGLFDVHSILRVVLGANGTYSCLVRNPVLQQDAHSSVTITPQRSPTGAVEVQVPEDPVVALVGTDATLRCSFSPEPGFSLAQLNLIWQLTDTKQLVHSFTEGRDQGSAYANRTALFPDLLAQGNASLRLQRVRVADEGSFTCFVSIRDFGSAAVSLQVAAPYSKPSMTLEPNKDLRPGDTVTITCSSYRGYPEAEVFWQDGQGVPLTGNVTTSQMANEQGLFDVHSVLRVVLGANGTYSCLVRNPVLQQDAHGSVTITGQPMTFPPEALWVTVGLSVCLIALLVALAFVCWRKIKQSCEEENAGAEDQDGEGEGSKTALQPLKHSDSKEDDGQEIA

Binding in a display sort, inactive:
B1 not found
B2 not found
B3 not found
B4 not found
B5 not found
B6 not found
B7 not found
B8 not found
B9 not found
B10 not found
B11 not found
B12 not found
B13 not found
B14 not found
B15 not found
B16 not found
B17 not found
B18 not found
B19 not found
B20 not found
B21 not found
B22 not found
B23 not found
B24 not found
B25 not found
B26 not found
B27 not found
B28 not found
B29 not found
B30 not found
B31 not found
B32 not found
B33 not found
B34 not found
B35 not found
B36 not found
B37 not found
B38 not found
